Hits are enriched below; roughly 2.8% of the tested compounds scored in any of these assays.
IP6K1 inh: Primary qHTS assay for small molecule inhibitors of Inositol hexaphosphate kinase 1 (IP6K1). Inositol hexakisphosphate kinase 1 (Homo sapiens), Q92551. IP6K1 kinase, ADP-Glo luminescence, 2 h; active compounds read low. activity change, % (series mostly up to about 58 µM). actives 0.81% (n = 140,000); in the data active = activity change below about -25%; also: % is scaled to controls: 0 for no effect and ±100 for the full control effect
Target sequence (Q92551 whole entry, looked up): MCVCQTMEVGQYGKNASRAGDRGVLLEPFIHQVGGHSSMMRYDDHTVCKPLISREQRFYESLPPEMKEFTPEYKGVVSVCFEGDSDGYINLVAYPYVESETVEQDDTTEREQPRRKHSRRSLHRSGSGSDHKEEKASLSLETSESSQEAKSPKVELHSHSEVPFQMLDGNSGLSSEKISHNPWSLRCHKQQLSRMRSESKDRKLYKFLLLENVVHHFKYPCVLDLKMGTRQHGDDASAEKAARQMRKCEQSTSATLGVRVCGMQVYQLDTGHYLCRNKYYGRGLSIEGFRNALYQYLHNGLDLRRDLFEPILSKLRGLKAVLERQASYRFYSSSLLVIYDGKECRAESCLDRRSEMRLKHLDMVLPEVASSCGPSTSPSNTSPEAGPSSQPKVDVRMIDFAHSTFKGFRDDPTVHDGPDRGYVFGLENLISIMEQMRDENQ
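ADP-Glo luminescence measures ADP made by human IP6K1 during a 2 h RT reaction with ATP/IP6 (mix at 1.3 mM/130 uM); top library doses 57.5 and 19.1 uM final.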
KDM5B inh: Primary screen for KDM5B Histone Demethylases FDH-coupled qHTS; actives 2.6% (n = 220,000); KDM5B demethylase, FDH-coupled NADH fluorescence (FDH is formaldehyde dehydrogenase); AID 1347165, 2019; Potency, µM (titrated, usually from 57.7 µM), most hits filed as inhibitors; also: potency is read from the fitted curve at half-maximal effect; 0% is about no effect; nearly all actives have a fitted effect of over 70% in size
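Compound dilutions met 200 nM (final) KDM5BΔAP for 10 min at room temperature before substrate addition. The substrate mix held 12.5 µM H3K4me3 with cofactors 25 µM α-ketoglutarate and 50 µM Fe²⁺. NADH signal gain over 30 min defined activity.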
SNCA expr inhib: Primary qHTS assay for inhibitors of alpha-synuclein gene (SNCA) expression; HEK-293 SNCA-luciferase knock-in, luminescence, 24 h; Potency, µM (doses to about 57.2 µM), inactives show at the top dose activity change, negative = inhibition, hits mostly inhibitors; actives 0.17% (n = 140,000);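 also: potency is read from the fitted curve at half-maximal effect; plate controls were DMSO cells for no effect and cell-free wells for full effect; nearly all actives have a fitted effect of over 45% in size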
HEK293 viab: GF-AFC viability counterscreen for inhibitors of alpha-synuclein gene (SNCA) expression; HEK-293-SNCA-luc viability, GF-AFC fluorescence, 24 h; Potency, µM (top dose mostly 57.1 µM), without a hit: top-dose activity change, negative = cytotoxicity, hits mostly cytotoxic; actives 0.12% (n = 150,000);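 also: potency is read from the fitted curve at half-maximal effect; 0% = DMSO-treated cells and -100% = medium-only wells without cells; nearly all actives have a fitted effect of over 30% in size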
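Cytotoxicity counterscreen: after 24 h compound treatment of genome-edited SNCA-luciferase HEK-293 cells, live-cell protease substrate GF-AFC read by fluorescence after 30 min; activity scaled between DMSO (0%) and medium-only (-100%), curves Hill-fitted.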
An asterisk follows results filed as active; i = inactive; u = inconclusive; x = no result given; ! = repeats disagree; [ ] = another dose, or the depositor's remark. Unless noted, calls follow the shape of the dose curve; as a rule, active = well fitted curve in the direction sought with a large enough effect; inconclusive = small, poorly fitted or top-dose-only effect, or another doubt; inactive = no such curve, though single readings can be large; an effect the other way counts as inactive or inconclusive.

SMILES	IP6K1 inh	KDM5B inh	SNCA expr inhib	HEK293 viab
CCN1CCN(Cc2cc(=O)oc3c(C)cc(C)cc23)CC1	x	i	x	x
NCC1Cn2cccc2CN1Cc1ccccc1 (stereo unspecified)	-4	16µM*	22%	-1%
Cn1ncc2c(C(=O)NC3CC3)cc(-c3cccnc3)nc21	6	89µM*	10%[87.6 µM]	-1%[87.6 µM]
CN(C)C[C@@H]1CN(c2ncccn2)C[C@H]1NC(=O)c1ccc(Cl)s1	1	28µM*	-13%	-2%
Cn1ccc2c(C(=O)NCCC(N)=O)nc(-c3cccc(C(F)(F)F)c3)cc21	-2	14µM*	-17%[87.6 µM]	-13%[87.6 µM]
C=CCOC(=O)C1=C(C)N=C2SC=C(CC(=O)N3CCCC3)N2C1c1ccccc1Cl (stereo unspecified)	9	28µM*	8%	-13%
O=c1cnc2cnc(N3CCOCC3)nc2n1Cc1ccc(F)cc1	x	x	-13%	-21%
COCCN(C)C(=O)C1(C)CN(Cc2ccccc2)Cc2ccc(NCC(C)C)nc21 (stereo unspecified)	28	32µM*	u	u
NC(=O)c1cc2c(nc1N1CCC3(CCCN(CC4CCC4)C3)C1)CCC2 (stereo unspecified)	20	25µM*	-13%	-5%
COc1cc2c(cc1OC)C(C[C@H]1CN(C(=O)C(C)(C)C)CC[C@H]1CC(=O)O)=NCC2	5	i	-2%[87.6 µM]	2%[87.6 µM]
Fc1ccccc1CNc1cc(Cl)nc2ccnn12	9	i	-13%[87.6 µM]	12%[87.6 µM]
Cc1ccccc1C(=O)N1CCC2(CC1)CN(c1ncccn1)CC2CO (stereo unspecified)	12	32µM*	-25%	1%
CCOc1ccc(NC(=O)c2ccccc2Cl)c2cccnc12	x	i	x	x
CN(C)CCOc1cccc2c1c(NC(=O)c1ccn[nH]1)nn2-c1ccc(F)cc1	3	u	25%	-12%
COc1ccc(OC2CCN(C(C)=O)CC2)c(C(=O)NC(C)c2cn(C)nc2C)c1 (stereo unspecified)	24	32µM*	-1%	-20%
COc1ccc(C(=O)Nc2ccc(-c3noc([C@@H]4CCCN4Cc4ccncc4)n3)cn2)cc1	-11	u	3%	-21%
O=C(O)CCn1ncc2cc(OC3CCN(C(=O)Oc4ccccc4Cl)CC3)ccc21	5	i	1%	1%
COc1ccccc1-n1cc(-c2ccnc(N3CCCN(C(C)=O)CC3)n2)cn1	21	32µM*	7%	-29%
Cc1nn(-c2ccccc2)c2c1C(C1CC1)N(C1CCN(C(=O)c3ccc(Cl)cc3)C1)C2=O (stereo unspecified)	0	x	x	x
O=C(Nc1ccc(Oc2ccccc2)cc1)O[C@@H]1CO[C@H]2[C@@H]1OC[C@@H]2n1nnnc1-c1ccc(-c2ccccc2)cc1	-3	u	-5%	2%
CN1Cc2cccn2CC1CNC(=O)Cc1cccc(F)c1 (stereo unspecified)	-9	28µM*	17%	12%
O=C(NOCC(O)CO)c1cc(Br)c(F)c(F)c1Nc1ccc(I)cc1F (stereo unspecified)	x	x	4%	-24%
CCN(CC)C(=O)c1c(C)sc2ccn(Cc3ccc(F)cc3)c(=O)c12	3	25µM*	8%	5%
CN1CCOc2c(C(=O)NCc3cnn(C)c3)cc(-c3cccnc3)cc21	-7	i	-15%[87.6 µM]	-12%[87.6 µM]
Cc1ccc(CN2CCCCCCNC(=O)[C@@H]3C[C@@H](C(=O)NCCc4cnc[nH]4)C[C@@H]32)o1	13	u	3%	-4%
SMILES	IP6K1 inh	KDM5B inh	SNCA expr inhib	HEK293 viab
CCOc1ccc(NS(=O)(=O)c2ccc3nc(-c4ccccc4)[nH]c3c2)cc1	-22	i	-21%	-3%
COc1cccc(-c2cc(C3CCN(C(=O)Nc4ccc(F)cc4F)CC3)[nH]n2)c1	-1	i	3%	1%
COc1ccc(-c2nc(C)nc3c2CCN(CC2CCCCC2)CC3)cc1	-3	28µM*	-5%	-14%
O=C(CCc1ccccc1)N1CCN(c2cc(-c3cccs3)[nH]n2)CC1	7	u	26%	1%
CN1CC(=O)N(C2CCCNCC2)Cc2c1ncnc2N1CCN(c2ccccn2)CC1 (stereo unspecified)	1	79µM*	1%	-6%
O=C(O)CCC(=O)N[C@H]1CO[C@H]2[C@@H]1OC[C@@H]2Nc1nccc(-c2ccco2)n1	10	32µM*	-5%[87.6 µM]	5%[87.6 µM]
COC[C@@H]1CN(C(=O)c2cn3ccccc3n2)C[C@H]1c1nc(C)no1	-4	20µM*	1%	2%
COC(=O)NC1CCN(c2nc3ncccc3o2)CC1	-10	35µM*	11%[87.6 µM]	1%[87.6 µM]
C1=C(c2cc(-c3cccc4cn[nH]c34)cn3cncc23)CCOC1	29	32µM*	u	-9%[87.6 µM]
c1ccc(CCc2nc3nccc(-c4cccnc4)n3n2)cc1	-8	i	13%	0%
O=C(NC1CC1)c1nc(-c2cccnc2)c2ccccn12	-13	89µM*	36%[87.6 µM]	-14%[87.6 µM]
O=C(N[C@H]1CCN2C(=O)c3cc(/C=C/c4ccccc4)ccc3NC(=O)[C@H]12)C1CCCC1	-7	32µM*	3%[87.6 µM]	-28%[87.6 µM]
COc1ccc(CCc2nc3nccc(-c4ccco4)n3n2)cc1OC	0	i	10%	3%
O=C(Cc1ccccn1)NC1CCN(c2nc3ncccc3o2)CC1	-10	25µM*!	-5%	6%
CCOc1cc(=O)n2c(c1C(=O)NCCCN1CCCc3ccccc31)CCCCC2	0	11µM*	-17%	10%
CCC(C)[C@H](NC(=O)C1CCC(CNC(=O)[C@@H]2CCCN2C(=O)OC(C)(C)C)CC1)C(=O)O (stereo partly specified)	x	i	x	x
O=C(NCc1ccc2c(c1)OCO2)c1nc(-c2ccc(F)cc2)c2cnccn12	0	u	-2%	10%
CCNc1c(NC(=O)Cc2ccccc2)c(=O)oc2ccccc12	x	i	x	x
Cc1c(-c2ccccc2F)[nH]c2ccc(CNS(=O)(=O)C3CC3)cc12	33	28µM*	-1%	-14%
COc1cc(F)ccc1-c1ccnc2nc(CCc3ccccc3)nn12	3	25µM*	-21%	0%
O=C(CCc1ccnc(N2CCOCC2)c1)N1CCCN(c2ncccn2)CC1	-9	u	-28%	9%
OCC1CN(c2ncccn2)CC12CCN(Cc1ccc3[nH]ccc3c1)CC2 (stereo unspecified)	16	22µM*	u	8%
O=C1Nc2ccc(/C=C/c3ccccc3)cc2C(=O)N2CC[C@H](NS(=O)(=O)c3cccs3)[C@@H]12	-7	32µM*	u	-19%
Cc1ccc(CN(C(=O)c2ccc(-n3cnnn3)c(C)c2)C(C)C)o1	x	i	x	x
COc1ncccc1-c1cccc(CCOc2cnc3c(ccn3CC(=O)O)c2)c1	-11	40µM*	-17%[87.6 µM]	0%[87.6 µM]
Cc1ccc(-c2cc3c(ccn3C)c(C(=O)NCc3cccnc3)n2)cn1	7	i	60%[87.6 µM]	-9%[87.6 µM]

Assay outcomes from PubChem BioAssay.
